Compounds with a hit are over-represented: about 9.2% of the library has one in this group of screens.
NPC1 prom act = NPC1 promoter activation | hit rate 2.4% among 320,000 | Huh7 NPC1 promoter luciferase reporter, 24 h | Potency, µM (doses to about 9.22 µM), for inactives: at the top dose activation, most hits filed as activators; further: % of control where 0% means no effect; nearly all actives have a fitted effect of over 60% in size
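Cells: Huh7 expressing luciferase under the NPC1 promoter, 1500/well. Seeded 2 h, compound added, incubated 24 h at 37 °C. Luciferase reagent, 10 min ambient, then luminescence.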
SMN2 splice up = enhancers of SMN2 splice variant expression; HEK293 SMN2-luciferase splicing reporter, luminescence, 30-36 h; Potency, µM (highest dose often 46.1 µM), without a hit: at the highest dose activity change, positive = activation, hits mostly activators; hit rate 2.8% among 210,000; AID 1458; further: % of control where 0% means no effect; nearly all actives have a fitted effect of over 55% in size
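HEK293 cells carry an SMN2 […]–luciferase reporter in which exon 7 inclusion puts luciferase in frame. Cells were plated 10-12 h before compound addition, then incubated 30-36 h at 37C. ONE-Glo luminescence was read; sodium butyrate at 4.5 mM final served as control.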
FLuc modulator = inhibits or activates purified firefly luciferase, miR-21 counter-screen. P08659. purified FLuc, Km substrates, luminescence inhibition. Potency, µM (top dose mostly 57.5 µM), for the others: at the highest dose activity change, negative = inhibition, hits mostly inhibitors. hit rate 6.9% among 360,000. AID 588342;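 further: plate controls were vehicle for no effect and reference inhibitor for full effect; nearly all actives have a fitted effect of over 55% in size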
Target sequence (P08659 whole entry, looked up): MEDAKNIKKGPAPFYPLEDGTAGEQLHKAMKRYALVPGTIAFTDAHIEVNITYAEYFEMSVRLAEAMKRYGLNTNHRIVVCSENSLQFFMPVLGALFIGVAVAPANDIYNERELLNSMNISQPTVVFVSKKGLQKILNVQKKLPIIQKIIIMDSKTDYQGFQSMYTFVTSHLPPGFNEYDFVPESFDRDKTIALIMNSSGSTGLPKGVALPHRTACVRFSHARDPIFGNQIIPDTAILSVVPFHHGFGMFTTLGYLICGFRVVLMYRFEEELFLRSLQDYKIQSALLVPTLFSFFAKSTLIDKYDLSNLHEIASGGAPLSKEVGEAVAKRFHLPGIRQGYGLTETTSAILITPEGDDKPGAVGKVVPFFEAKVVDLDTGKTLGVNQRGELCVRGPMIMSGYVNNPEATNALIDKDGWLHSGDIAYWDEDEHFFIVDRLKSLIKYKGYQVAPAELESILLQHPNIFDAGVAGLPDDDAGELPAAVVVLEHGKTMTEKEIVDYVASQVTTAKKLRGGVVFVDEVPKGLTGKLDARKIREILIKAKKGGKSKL
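Biochemical qHTS of compounds, final roughly 60 µM downward over six points, against 10 nM purified firefly luciferase using Km concentrations of substrates (10 uM D-luciferin, 10 uM ATP) in Tris acetate pH 7.5 buffer; luminescence output.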
Rab9 promoter act = Rab9 promoter activation | Huh7 Rab9 promoter-luciferase reporter, luminescence, 24 h | Potency, µM (highest dose often 9.22 µM), for the others: top-dose activation, negative = inhibition, most hits filed as activators | hit rate 2.8% among 320,000 | AID 485297; further: % of control where 0% means no effect; nearly all actives have a fitted effect of over 60% in size
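Quantitative HTS format; Huh7 Rab9-luciferase reporter cells (1500/well) receive compound 2 h post-plating, incubate 24 h at 37 °C, then get luciferase reagent for 10 min before luminescence reading.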
ELG1 genotoxic = genotoxicity induction in ELG1-luciferase HEK293T cells; HEK293T ELG1-luciferase reporter, luminescence, 16 h; Potency, µM (series often up to 46 µM), for inactives: at the top dose activity change, positive = activation, usual class: activators; hit rate 1.3% among 330,000; further: % of control where 0% means no effect; nearly all actives have a fitted effect of over 60% in size
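Luminescence read-out: rising ELG1-luciferase signal, reflecting elevated ELG1 protein under genetic stress, flags genotoxic compounds. Cells were treated for 16 hr at 37 °C before ONE-Glo detection.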
ELG1 DNA repair = blocks ELG1-dependent DNA repair in HEK293T cells; HEK293T ELG1-luciferase reporter, luminescence, 16 h; DNA damage induced by 5-fluorouridine; Potency, µM (highest dose often 46.1 µM), for the others: at the top dose activity change, negative = inhibition, actives largely listed as inhibitors; hit rate 2.3% among 330,000; AID 504467; further: on the % scale 0 is the no-effect control and ±100 the full control effect; nearly all actives have a fitted effect of over 55% in size
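Step one: seed 2,000 cells per well. Step two: pin-transfer compound or DMSO alongside 5-fluorouridine. Step three: incubate 16 hr, 37 °C, 5% CO2. Step four: add ONE-Glo, wait 30 min, read luminescence.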
Numbers without * were called inactive; ? = inconclusive; / = not tested or not shown. The call rests on the fitted dose curve; in most records, active means well fitted curve in the direction sought with a large enough effect; inconclusive means small, poorly fitted or top-dose-only effect, or another doubt; inactive means no such curve, though single readings can be large; an effect the other way counts as inactive or inconclusive. Potency means the concentration at half of the fitted maximal effect.

SMILES	NPC1 prom act	SMN2 splice up	FLuc modulator	Rab9 promoter act	ELG1 genotoxic	ELG1 DNA repair
CC(C)NS(=O)(=O)c1ccc(OCC(=O)N2CCN(c3cccc(Cl)c3)CC2)cc1	/	-63%	-7%	/	/	/
CCN(CC)C(=O)c1ccc(NS(=O)(=O)c2ccc3[nH]c(=O)[nH]c3c2)cc1	0%	/	-13%	-2%	-12%	18µM*
CCOC(=O)/C(C#N)=C/c1ccc(-c2ccc(Br)cc2)o1	/	12%	6.7µM*	/	/	/
CN(C)S(=O)(=O)c1cccc(NC(=O)CSc2nc3ccccc3n2-c2ccccc2)c1	-4%	-39%	0%	2%	-6%	18µM*
CCOC(=O)c1c(S(=O)(=O)NCC(=O)N(C)c2ccc(C)cc2)c(C)n(C)c1C	/	/	-7%	/	/	/
N#Cc1cc2c(nc1SCC(=O)Nc1sc3c(c1C#N)CCC3)CCCC2	?	16%	4%	?	14%	23%
O=C(Nc1cccc(Cl)c1)c1cnc2sc(N3CCCC3)nn2c1=O	/	/	-1%	/	/	/
COc1ccc(-c2ccc(SCC(=O)NCc3ccco3)nn2)cc1	21%	7%	8.5µM*	?	?	?
Cn1cccc1C(=O)OCC(=O)Nc1ccc2c(c1)OCO2	3.5µM*	?	17µM*	2.8µM*	?	?
Cn1ncc(C(=O)N2CCN(c3ccc(F)cc3)CC2)c1C1CCN(C(=O)OC(C)(C)C)CC1	/	/	0%	/	/	/
COc1cc(NC(=O)Cn2cnc3c(OCc4ccccc4)ncnc32)cc(OC)c1OC	/	/	/	/	1%	-1%
CN(C)S(=O)(=O)c1cccc(N=C2SCCN2Cc2ccccc2)c1	-3%	/	-10%	-8%	-9%	18µM*
COc1ccc(NC(=O)NC2CCCc3ccccc32)cc1 (stereo not drawn)	9%	/	-3%	10%	1%	-7%
COc1ccc(N=Nc2nc3ccc(Br)cc3n2C)cc1	2.8µM*	?	0.38µM*	2.5µM*	13%	?
COc1ccc(CCNC(=O)Cn2nnc(-c3ccc(OC)c(OC)c3)n2)cc1OC	-3%	-8%	-6%	-3%	-3%	?
CCCCc1nn2c(=O)cc(COC(=O)c3ccc(NC(=O)C4CCCCC4)cc3)nc2s1	/	/	-2%	/	/	/
CCN(CCCNC(=O)c1ccc(Sc2ccc(Cl)cc2)c(NC(C)=O)c1)c1ccccc1	/	/	-19%	/	/	/
Cc1nc(N2CCN(S(=O)(=O)c3cccc4nonc34)CC2)c2c3c(sc2n1)CCCC3	-1%	12%	-17%	-3%	-7%	18µM*
Cc1cc(F)ccc1S(=O)(=O)Nc1ccc2oc3c(c2c1)CC(C)CC3 (stereo not drawn)	/	-58%	-12%	/	/	/
Cn1c2ccc(F)cc2c2nc3ccccc3nc21	28%	/	?	12%	?	9%
O=C1NC(=Nc2ccc(Cl)cc2)/C(=C/c2ccco2)S1	-2%	?	-13%	-2%	10%	7%
CCc1ccccc1-n1nnc(-c2ccccc2)n1	5%	/	2%	8%	-2%	-6%
Cc1ccc(NC(=O)CN2CCSc3ccc(S(=O)(=O)N4CCCC4)cc32)cc1C	/	/	-19%	/	/	/
COc1cc(C=C(c2nc3ccccc3s2)c2nc3ccccc3s2)ccc1O	-1%	-13%	?	-5%	1%	?
COC(=O)c1ccccc1NC(=O)c1ccc(COc2ccc3c(c2)CCC3)cc1	15%	-2%	?	9%	4%	?
O=c1c(-c2ccc(O)cc2)coc2cc(OC3OC(CO)C(O)C(O)C3O)ccc12 (stereo not drawn)	3.2µM*	?	?	?	16µM*	?
COCC(C)n1c(C)cc(C(=O)COC(=O)c2ccc3ncsc3c2)c1C (stereo not drawn)	1%	-17%	17µM*	15%	?	16%
CCCn1c(C)cc(C(=O)COC(=O)c2cc(S(=O)(=O)NCC(C)C)c(Cl)cc2Cl)c1C	1%	?	9.5µM*	-6%	8%	?

From PubChem BioAssay
